Laboratory results taken from the supplement of paper PMC12669032.

How the values were obtained:
Assay in all cases: growth AUC relative to DMSO control (median of replicates) (fraction); higher = more growth (less inhibition), active = hit call of the paper
Conditions in all cases: 20 µM; 24 h;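 active = AUC reduced over 20% with Padj below 0.05 in at least 2 of 3 replicates; inactive = otherwise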
[1] = tested on: Akkermansia muciniphila
In short: (§1)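 In round-bottom 96-well plates sealed with pierced gas-permeable seals, gut bacterial monocultures in mGAM were grown anaerobically at 37 °C from OD600 0.05 with 20 µM compound (1% DMSO). OD600 readings were taken hourly for 24 h, and the minimum OD was set to 0. Area under the growth curve was then normalised to the plate median of solvent-only wells, or to row and column medians on the industrial chemical plate. The value given is the median of three biological replicates grown on separate days.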

[2] = tested on: Bacteroides caccae
In short: as §1

[3] = tested on: Bacteroides clarus
In short: as §1

[4] = tested on: Bacteroides dorei
In short: as §1

[5] = tested on: Bacteroides stercoris
In short: as §1

[6] = tested on: Bacteroides thetaiotaomicron
In short: as §1

[7] = tested on: Bacteroides uniformis
In short: as §1

[8] = tested on: Bifidobacterium longum subsp. longum
In short: as §1

[9] = tested on: Clostridium difficile
In short: as §1

[10] = tested on: Collinsella aerofaciens
In short: as §1

[11] = tested on: Coprococcus comes
In short: as §1

[12] = tested on: Escherichia coli ED1a
In short: as §1

[13] = tested on: Escherichia coli IAI1
In short: as §1

[14] = tested on: Eubacterium rectale
In short: as §1

[15] = tested on: Fusobacterium nucleatum subsp. animalis
In short: as §1

[16] = tested on: Lactobacillus gasseri
In short: as §1

[17] = tested on: Lactobacillus paracasei
In short: as §1

[18] = tested on: Odoribacter splanchnicus
In short: as §1

[19] = tested on: Parabacteroides distasonis
In short: as §1

[20] = tested on: Parabacteroides merdae
In short: as §1

Measured: growth AUC

CCSC(=O)N(CC(C)C)CC(C)C
inactive: [1] 0.967 | [2] 1.05 | [3] 1 | [4] 1.02 | [5] 0.987 | [6] 1.01 | [7] 0.994 | [8] 0.842 | [9] 0.993 | [10] 1.04 | [11] 1.02 | [12] 1.02 | [13] 1.02 | [14] 0.903 | [15] 1.03 | [16] 1.22 | [17] 0.942 | [18] 0.985 | [19] 0.993 | [20] 0.987

CCOc1nc(F)cc2nc(S(=O)(=O)Nc3c(Cl)cccc3C(=O)OC)nn12
inactive: [1] 0.983 | [2] 0.999 | [3] 0.984 | [4] 0.988 | [5] 0.978 | [6] 0.999 | [7] 0.987 | [8] 0.982 | [9] 0.98 | [10] 1.02 | [11] 0.984 | [12] 0.991 | [13] 1.01 | [14] 0.967 | [15] 0.995 | [16] 1.01 | [17] 1.06 | [18] 1.04 | [19] 1.05 | [20] 1.02

Cc1cccc(C)c1O
inactive: [1] 1.02 | [2] 1.04 | [3] 0.987 | [4] 1.01 | [5] 1.03 | [6] 1.02 | [7] 1 | [8] 0.946 | [9] 1.03 | [10] 1.02 | [11] 1 | [12] 1.04 | [13] 1 | [14] 0.923 | [15] 0.993 | [16] 1.06 | [17] 0.978 | [18] 0.943 | [19] 0.995 | [20] 0.995

Cc1ccc(C)c(O)c1
inactive: [1] 0.958 | [2] 1.02 | [3] 0.98 | [4] 1 | [5] 0.996 | [6] 1 | [7] 1.01 | [8] 1.05 | [9] 1.01 | [10] 1.01 | [11] 0.988 | [12] 0.996 | [13] 1.01 | [14] 0.958 | [15] 0.988 | [16] 1.02 | [17] 0.953 | [18] 1 | [19] 0.991 | [20] 1.03

Nc1cccc(O)c1
inactive: [1] 0.979 | [2] 1.03 | [3] 1.02 | [4] 1 | [5] 0.939 | [6] 1.03 | [7] 1.03 | [8] 1.06 | [9] 1.03 | [10] 0.998 | [11] 1.06 | [12] 1.01 | [13] 1.01 | [14] 0.984 | [15] 1 | [16] 1.04 | [17] 0.94 | [18] 0.975 | [19] 0.993 | [20] 1

Nc1cc(Cl)nc(C(=O)O)c1Cl
inactive: [1] 1.11 | [2] 1.01 | [3] 1.04 | [4] 0.971 | [5] 1.15 | [6] 1.03 | [7] 1.02 | [8] 1.06 | [9] 0.952 | [10] 0.997 | [11] 1.03 | [12] 1.04 | [13] 1.02 | [14] 1.01 | [15] 1.03 | [16] 0.961 | [17] 1.24 | [18] 1.05 | [19] 1.03 | [20] 1.02

CC(C)COC(=O)COc1cc(Cl)c(Cl)cc1Cl
inactive: [1] 0.952 | [2] 0.864 | [3] 0.993 | [4] 0.971 | [5] 1.15 | [6] 0.978 | [7] 1.01 | [8] 1.03 | [9] 1 | [10] 0.91 | [11] 1 | [12] 1.01 | [13] 0.998 | [14] 1.02 | [15] 1.01 | [16] 0.91 | [17] 1.08 | [18] 0.969 | [19] 0.971 | [20] 0.946

CN(C)C(=O)c1cccnc1S(N)(=O)=O
inactive: [1] 1.05 | [2] 1.01 | [3] 1.04 | [4] 1.03 | [5] 1.01 | [6] 0.988 | [7] 1.04 | [8] 1.02 | [9] 1.05 | [10] 1.01 | [11] 1.03 | [12] 1.05 | [13] 1.04 | [14] 1.02 | [15] 1.02 | [16] 1.06 | [17] 1.04 | [18] 1.02 | [19] 1.01 | [20] 1

c1ccc2c(c1)-c1cccc3c1c-2cc1ccccc13
inactive: [1] 0.981 | [2] 1.05 | [3] 1.03 | [4] 1.04 | [5] 1.08 | [6] 1.02 | [7] 1.03 | [8] 1.06 | [9] 1.02 | [10] 1.01 | [11] 1.01 | [12] 0.985 | [13] 1.01 | [14] 1.03 | [15] 1.08 | [16] 1.02 | [17] 0.998 | [18] 1.07 | [19] 1.31 | [20] 1.05

CON(C(=O)c1cc(C)oc1C)C1CCCCC1
inactive: [1] 0.96 | [2] 1 | [3] 1 | [4] 1 | [5] 1.04 | [6] 0.972 | [7] 0.997 | [8] 1.03 | [9] 0.972 | [10] 1.03 | [11] 0.992 | [12] 1.01 | [13] 0.968 | [14] 1 | [15] 1.03 | [16] 1.05 | [17] 0.991 | [18] 1.02 | [19] 1.05 | [20] 0.982

CCOC(=O)Cn1c(=O)sc2cccc(Cl)c21
inactive: [1] 0.779 | [2] 0.987 | [3] 0.979 | [4] 0.97 | [5] 1 | [6] 0.999 | [7] 0.957 | [8] 1.04 | [9] 0.997 | [10] 0.936 | [11] 0.959 | [12] 1.01 | [13] 0.957 | [14] 0.996 | [15] 0.994 | [16] 1.04 | [17] 0.993 | [18] 0.979 | [19] 1.07 | [20] 0.98

CCNc1nc(N)nc(Cl)n1
inactive: [1] 0.954 | [2] 1.01 | [3] 1.02 | [4] 1.01 | [5] 1.12 | [6] 1.03 | [7] 1.02 | [8] 1 | [9] 1.03 | [10] 0.996 | [11] 0.995 | [12] 1 | [13] 1 | [14] 1.02 | [15] 1.04 | [16] 0.933 | [17] 0.891 | [18] 1.02 | [19] 1.02 | [20] 1.02

CC(C)C1C2CCC1c1c(NC(=O)c3cn(C)nc3C(F)F)cccc12 (stereo not given)
inactive: [1] 0.967 | [2] 0.88 | [3] 0.85 | [4] 0.965 | [5] 0.902 | [6] 0.906 | [7] 0.912 | [8] 0.912 | [9] 0.962 | [10] 0.969 | [11] 0.966 | [12] 1 | [13] 0.957 | [14] 0.971 | [15] 0.906 | [16] 0.702 | [17] 0.965 | [18] 0.758 | [20] 0.862
active: [19] 0.533

CCNC(=O)[C@@H](C)OC(=O)Nc1ccccc1
inactive: [1] 0.912 | [2] 0.991 | [3] 1.02 | [4] 0.992 | [5] 1.06 | [6] 1.01 | [7] 0.969 | [8] 0.976 | [9] 1.03 | [10] 1.1 | [11] 1.04 | [12] 1.01 | [13] 1.01 | [14] 1.01 | [15] 1.05 | [16] 1.18 | [17] 0.941 | [18] 0.955 | [19] 1.08 | [20] 1.04

CCNc1nc(NCC)nc(OC)n1
inactive: [1] 0.914 | [2] 1.02 | [3] 1.02 | [4] 1 | [5] 1.01 | [6] 0.967 | [7] 0.992 | [8] 0.957 | [9] 1 | [10] 0.992 | [11] 1.05 | [12] 1.03 | [13] 0.975 | [14] 1 | [15] 1.01 | [16] 0.921 | [17] 0.977 | [18] 1.01 | [19] 1.04 | [20] 1

FC(F)(F)c1cccc(C(c2ccccc2)(c2ccccc2)n2cncn2)c1
inactive: [1] 0.852 | [3] 0.93 | [4] 0.92 | [5] 0.892 | [6] 0.869 | [7] 0.877 | [8] 0.948 | [9] 1.04 | [10] 0.924 | [11] 0.713 | [12] 0.975 | [13] 0.959 | [15] 0.899 | [16] 0.851 | [17] 1.11 | [18] 1.03 | [19] 0.842
active: [2] 0.02 | [14] 0.646 | [20] 0.619
